Compounds without any hit were thinned out: in the full panel of roughly 83,000, 20% have a hit.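 Treatment: one concentration, 48 hours, 96-well format. Scoring: percent growth, with anything below 10 considered active.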 Unmarked numbers belong to inactive results.
Test system: HOP-92 NSCLC
Assay: NCI-60 one-dose screen, 48 h (100 = growth as untreated, 0 = no growth, -100 = all killed)
Details: 10 µM unless noted

| SMILES | growth [%] |
| --- | --- |
| CC(C)=CCC[C@H](C(=O)O)[C@@H]1CC[C@]2(C)C3=C(CC[C@@]12C)[C@@]1(C)CC[C@H](O)C(C)(C)[C@@H]1CC3 | 101 |
| C=CC[PH+](c1ccccc1)c1ccccc1.C=CC[PH+](c1ccccc1)c1ccccc1.[Cl][Pt][Cl] | 16 |
| CN1CCC(O)(c2ccc(F)cc2)C(C(=O)c2ccc(F)cc2)C1 (configuration not stated) | 96.4 |
| COc1ccc2c(c1)c(-c1nc(-c3c[nH]c4ncccc34)cs1)cn2CCN1CCOCC1 | 28.8 |
| COC(=O)[C@@H](C)C[C@H](Cc1ccccc1)NC(=O)c1csc([C@@H](C[C@H](C(C)C)N(C)C(=O)[C@@H](NC(=O)[C@H]2CCCCN2C)C(C(F)(F)F)C(F)(F)F)OC(C)=O)n1 | 12.4 |
| CN1CC(=O)N(O)C1(C)c1cccnc1 (configuration not stated) | 116 |
| COc1cc(/C=C/[N+](=O)[O-])cc(OC)c1 | 28.9 |
| CC12CCC3C(CCC4Cc5[nH]c6ccccc6c5CC43C)C1CCC2O (configuration not stated) | 63.4 |
| COC(=O)C12CC(NC(=O)c3csc([C@@H](C[C@H](C(C)C)N(C)C(=O)[C@@H](NC(=O)[C@H]4CCCCN4C)C(C)C)OC(C)=O)n3)(C1)C2 | 52.8 |
| CC1CN1CCCCN1CC1C (configuration not stated) | 88.2 |
| CC(=O)O[C@H](C[C@H](C(C)C)N(C)C(=O)[C@@H](NC(=O)[C@H]1CCCCN1C)C(C)C)c1nc(C(=O)NC2CCC(C(=O)O)CC2)cs1 (some centres not stated) | 38 |
| CC[C@H](C)[C@@H]([C@@H](CC(=O)N1CCC[C@H]1[C@H](OC)[C@@H](C)C(=O)N[C@H](C)[C@@H](O)c1ccccc1)OC)N(C)C(=O)[C@@H](NC(=O)[C@@H](NC)C(C)C)C(C)C | 11.5 |

Reference: PubChem BioAssay (NCI)
